Among all 360,000 compounds or so, about 1,400 (0.39%) were called active. The full list was thinned out, with actives kept by preference. Unmarked numbers belong to inactive results. Cut-off read from the data, not from the text of the source: active = inhibition above about 5% (passing the limit was not always enough); inactive = the rest.

For the assay, the target named is Tyrosine-protein kinase ABL1 (Homo sapiens) + Ras and Rab interactor 1 (Homo sapiens) (UniProt P00519+Q13671). In words: inhibitors of Rin1-Abl protein binding, primary screen, biochemical, TR-FRET (AID 588664). As to conditions: at 7.35 µM, active compounds read high.
Tyrosine-protein kinase ABL1 (Homo sapiens) + Ras and Rab interactor 1 (Homo sapiens), sequence (P00519 whole entry, looked up): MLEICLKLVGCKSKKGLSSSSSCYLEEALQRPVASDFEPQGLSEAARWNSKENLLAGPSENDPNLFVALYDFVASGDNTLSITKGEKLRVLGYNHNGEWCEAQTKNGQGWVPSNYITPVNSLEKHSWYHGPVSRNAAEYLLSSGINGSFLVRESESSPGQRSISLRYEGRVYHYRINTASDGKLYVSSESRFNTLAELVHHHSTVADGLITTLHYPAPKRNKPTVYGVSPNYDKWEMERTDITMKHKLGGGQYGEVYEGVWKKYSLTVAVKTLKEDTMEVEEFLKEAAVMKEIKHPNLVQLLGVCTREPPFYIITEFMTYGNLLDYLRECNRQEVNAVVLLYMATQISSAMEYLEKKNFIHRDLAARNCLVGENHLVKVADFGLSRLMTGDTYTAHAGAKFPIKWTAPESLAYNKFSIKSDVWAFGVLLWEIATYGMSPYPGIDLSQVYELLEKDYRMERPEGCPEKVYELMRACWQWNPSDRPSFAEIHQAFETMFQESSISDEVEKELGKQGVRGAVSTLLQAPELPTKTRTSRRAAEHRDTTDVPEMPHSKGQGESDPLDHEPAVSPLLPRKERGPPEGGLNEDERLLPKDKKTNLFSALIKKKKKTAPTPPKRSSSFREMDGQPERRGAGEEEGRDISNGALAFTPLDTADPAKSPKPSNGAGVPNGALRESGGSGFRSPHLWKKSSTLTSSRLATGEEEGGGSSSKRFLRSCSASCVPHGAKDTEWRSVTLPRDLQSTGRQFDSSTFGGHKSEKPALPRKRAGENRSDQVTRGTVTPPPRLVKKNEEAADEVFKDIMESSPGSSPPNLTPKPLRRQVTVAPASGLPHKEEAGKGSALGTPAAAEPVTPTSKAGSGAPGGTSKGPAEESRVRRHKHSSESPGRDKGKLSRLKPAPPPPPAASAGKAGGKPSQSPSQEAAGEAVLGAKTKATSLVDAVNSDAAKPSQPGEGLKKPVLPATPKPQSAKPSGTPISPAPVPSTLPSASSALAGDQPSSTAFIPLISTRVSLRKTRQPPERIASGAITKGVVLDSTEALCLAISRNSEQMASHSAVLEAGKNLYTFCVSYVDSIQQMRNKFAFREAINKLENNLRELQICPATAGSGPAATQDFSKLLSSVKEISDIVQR
Tyrosine-protein kinase ABL1 (Homo sapiens) + Ras and Rab interactor 1 (Homo sapiens), sequence (Q13671 whole entry, looked up): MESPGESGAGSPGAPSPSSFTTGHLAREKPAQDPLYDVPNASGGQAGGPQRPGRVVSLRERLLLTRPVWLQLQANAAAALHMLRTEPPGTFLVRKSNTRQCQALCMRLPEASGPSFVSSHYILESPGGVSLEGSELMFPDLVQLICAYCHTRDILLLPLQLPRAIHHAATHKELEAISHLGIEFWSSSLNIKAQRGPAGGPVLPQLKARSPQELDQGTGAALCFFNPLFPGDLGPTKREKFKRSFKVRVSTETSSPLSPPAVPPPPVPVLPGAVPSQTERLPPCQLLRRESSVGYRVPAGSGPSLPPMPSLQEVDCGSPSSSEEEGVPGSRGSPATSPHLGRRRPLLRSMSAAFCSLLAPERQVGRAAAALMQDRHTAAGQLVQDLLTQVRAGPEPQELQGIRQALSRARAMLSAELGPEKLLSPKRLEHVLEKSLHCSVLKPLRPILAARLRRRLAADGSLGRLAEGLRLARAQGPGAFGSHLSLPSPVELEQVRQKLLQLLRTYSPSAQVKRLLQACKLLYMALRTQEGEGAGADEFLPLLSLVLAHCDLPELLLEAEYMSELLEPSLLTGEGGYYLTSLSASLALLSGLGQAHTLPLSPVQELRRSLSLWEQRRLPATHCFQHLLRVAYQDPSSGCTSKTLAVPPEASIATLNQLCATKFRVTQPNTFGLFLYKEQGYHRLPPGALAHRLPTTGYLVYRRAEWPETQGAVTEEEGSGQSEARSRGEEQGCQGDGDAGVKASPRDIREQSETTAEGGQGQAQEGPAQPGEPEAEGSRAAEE
As to `CCc1nnc(NS(=O)(=O)c2ccc(N=Cc3c(O)n(-c4ccccc4)c(=O)[nH]c3=O)cc2)s1`, the inhibition is 4.11%.

For `O=c1[nH]c2ccccc2n1C1CCN(C(c2ccccc2)c2nnnn2Cc2ccccc2)CC1` (stereo not given), the inhibition was -0.41%.

Consider `CSCCC(c1nnnn1C(C)(C)C)N1CCC(n2c(=O)[nH]c3ccccc32)CC1` (stereo not given), for which the inhibition was 19.1% (active).

For the compound `COc1ccc(-n2nnnc2C(c2cccc3ccccc23)N2CCC(n3c(=O)[nH]c4ccccc43)CC2)cc1` (stereo not given), the inhibition is 0.78%.

In the case of `COc1ccc2[nH]c3c(c2c1)CCN[C@H]3C`, the inhibition was -0.17%.

(Values after PubChem BioAssay AID588664 (The Scripps Research Institute Molecular Screening Center, 2011).)
